# Measured values reported in PubChem BioAssay (NCI).
# Compounds without any hit were thinned out: in the full panel of roughly 83,000, 20% have a hit.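 Single-concentration screen, 48 h exposure, 96-well plates. Endpoint: percent growth. Below 10 = active.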 Activity calls are given as the source filed them.
# System: T-47D breast
# Assay: NCI-60 one-dose screen, 48 h (100 = growth as untreated, 0 = no growth, -100 = all killed)
# Details: 10 µM unless noted
# Experimental: Growth inhibition of the T-47D human tumor cell line is measured as a screen for anti-cancer activity. Cells are grown in 96 well plates and exposed to the test compound for 48 hours. Compounds are tested at a single concentration, which is 10^-5 M for most compounds. The reported endpoint is percent growth (GI% or GIPRCNT), where numbers from 0 - 100% represent growth inhibition, and numbers from -100% - 0 represent cell death. For example, a value of 40 represents 60% growth inhibition. A value of 0 means no net growth occurred over the course of the experiment. A value of -40 indicates 40% of cells at the beginning of the experiment died by the end of the experiment. A value of -100 means all cells are dead at the end of the experiment.
# NCI-60 Human Tumor Cell Lines Screen was performed using the standard one-dose NCI protocol, which is described in more detail at https://dtp.cancer.gov/discovery_development/nci-60/default.htm.
# Compounds with GIPRCNT values below 10 were considered active. Activity score was based on GIPRCNT using the following formula: […]
# Score is 0 for GIPRCNT values of 100 or above, 50 for GIPRCNT values of 0, and 100 for GIPRCNT values of -100.
row,SMILES,growth
1,Cc1ccc(-c2cc(-c3ccccc3C)[nH]c(=O)c2C#N)s1,86.5% (inactive)
2,NC[C@H](O)c1ccc(O)c(O)c1,110% (inactive)
3,NS(=O)(=O)c1cnccc1Oc1cccc2cccnc12,109% (inactive)
4,O=C1N=c2cc3c(cc2=C/C1=C/c1sc(=S)n(CCc2ccc(O)cc2)c1O)OCCO3,81.5% (inactive)
5,N#Cc1c(N2CCNCC2)nc2sc3cc(Cl)c(Cl)cc3n2c1=N,89.5% (inactive)
6,c1ccc2cc3nc4cc5ccccc5cc4nc3cc2c1,94.3% (inactive)
7,Clc1ccc(-c2c3ccc(=[N+]4CCCCC4)cc-3oc3cc(N4CCCCC4)ccc23)cc1,-75.3% (active)
8,CCCCCCCC/C=C\CCCCCCCCOc1ccccc1CC(=O)NCC[N+](C)(C)C,94.4% (inactive)
9,Cc1cc(NCc2cc(Nc3ccnc4cc(Cl)ccc34)ccc2F)nc(N2CCSCC2)n1,-37.8% (active)
10,CC(=O)C(C)Cc1cc2c(cc1C)C(C)(C)CCC2(C)C (stereo not given),80.2% (inactive)
11,CC1O[C@@H](OC2[C@H](OC(=O)/C=C/c3ccc(O)c(O)c3)C(COC3O[C@H](C)C(O)C(O)[C@@H]3O)O[C@@H](OCCc3ccc(O)c(O)c3)[C@H]2O)[C@@H](O)C(O)[C@H]1O (stereo not given in full),83.1% (inactive)
12,CC1=C(SCCC(=O)OC(C[Se]C2=C(C)C(=O)c3ccccc3C2=O)C(=O)NCCCCCC(=O)OCc2ccccc2)C(=O)c2ccccc2C1=O (stereo not given),49.9% (inactive)
13,COc1cccc(Nc2nccc(Nc3ccc4[nH]ncc4c3)n2)c1,-51.9% (active)
14,CCN1C(=O)N(CC)C2C1NN=c1s/c(=C\c3cccs3)c(=O)n12 (stereo not given),60.6% (inactive)
15,COc1ccc2c(c1)C(=O)/C(=C/c1ccc(OCC(=O)Nc3nccs3)cc1)O2,75.2% (inactive)
16,O=C(O)c1ccc2c(c1)CCC2,106% (inactive)
17,COc1c(CCC[P+](c2ccccc2)(c2ccccc2)c2ccccc2)cc2c(c1OC)OCO2,2.54% (active)
18,Fc1cnc(NC2CC2)nc1-c1cnc2ccc(N3CCOCC3)cn12,7.29% (active)
19,CC1=NOC(=O)/C1=C\c1ccc(O)cc1,104% (inactive)
20,O=C(Nc1cccc2c(O)c(N=Nc3ccc(S(=O)(=O)Nc4nccs4)cc3)cc(N=Nc3ccc(S(=O)(=O)Nc4nccs4)cc3)c12)C(Cl)Cl,88.3% (inactive)

row,SMILES,growth
1,CCOc1c(C#N)nnc2c(C#N)c(NC(=O)c3ccccc3)nn12,98.8% (inactive)
2,O=C1CCc2c(sc3[nH]c(=S)n(-c4ccc(OC(F)(F)F)cc4)c(=O)c23)C1,20.3% (inactive)
3,CC1OC(O[C@H]2/C=C/C=C/C=C/C=C/C=C/C=C/C=C/[C@H](C)[C@@H](O)[C@@H](C)[C@H](C)OC(=O)CC(O)CC(O)CCC(O)C(O)CC(O)C[C@]3(O)C[C@H](O)C(C(=O)O)C(C2)O3)C(O)[C@H](N)C1O (stereo not given in full),54.3% (inactive)
4,COc1cc2c(cc1-c1c(C)noc1C)ncc1nc(C3CCCCC3)n(C3CCC(OC(F)F)CC3)c12 (stereo not given),-0.67% (active)
5,COc1cccc(-c2nc3sccn3c2-c2ccnc(NCCNS(=O)(=O)c3ccc(C(F)(F)F)cc3)c2)c1,5.15% (active)
6,O=C(CCCCCCN1CC(=O)N2[C@@H](c3ccccc3Cl)c3[nH]c4ccccc4c3C[C@H]2C1=O)NO,28.3% (inactive)
7,Fc1c[c-]c(-c2ccccn2)c(F)c1.[CH3-].[Pt+2].c1ccc(P(C[PH+](c2ccccc2)c2ccccc2)c2ccccc2)cc1,-5.03% (active)
8,COc1ccc(C2=NN(C(=O)c3cc(OC)c(OC)c(OC)c3)C(c3ccc(Cl)cc3)C2)cc1OC (stereo not given),24.6% (inactive)
9,O=C(Nc1ccccc1)Nc1cccc(Oc2nnc(Cl)c3ccccc23)c1,-18% (active)
10,O=c1[nH]c2ccccc2n1C1CCN(CCOc2ccccc2)CC1,87.5% (inactive)
11,OC(COc1ccccc1Cl)COc1ccccc1Cl,97.1% (inactive)
12,Cc1cc(O)c(C2=NN(c3ccc(S(N)(=O)=O)cc3)C(c3ccccc3Cl)C2)cc1Cl (stereo not given),18.3% (inactive)
13,CCCCCCCCCCCCCCCCCC1=NCCN1CCOC1=C(Cl)C(=O)c2ccccc2C1=O,12.6% (inactive)
14,O=c1c2c3c(sc2n2c(-c4cc(-c5ccccc5)nn4-c4ccccc4)nnc2n1Cc1ccccc1)CCCC3,72.5% (inactive)
15,CC(C)CCC[C@@H](C)[C@H]1CC[C@H]2[C@@H](Nc3ccc(O)cc3)CCC[C@]12C,-15.8% (active)
16,COc1ccc(-c2nc3sccn3c2-c2cc(-c3cc(OC)c(OC)c(OC)c3)on2)cc1,51.9% (inactive)
17,COc1cc(OC)cc(C2CC(=O)Nc3c2c(C)nn3-c2nc3ccccc3[nH]2)c1 (stereo not given),12.6% (inactive)
18,Cc1cc[c-]cc1.Fc1c[c-]c(-c2ccccn2)c(F)c1.[Pt+2].c1ccc(P(C[PH+](c2ccccc2)c2ccccc2)c2ccccc2)cc1,8.85% (active)
19,COc1cc(/C=N/NC(=O)Cn2c(C(C)C)nc3ccccc32)ccc1O,94% (inactive)
20,COc1cccc2c1C(=O)c1c(O)c3c(c(O)c1C2=O)CC(O)(/C(C)=N/NC(=O)CCCCC(=O)N/N=C(\C)C1(O)Cc2c(O)c4c(c(O)c2C(OC2CC(N)C(O)C(C)O2)C1)C(=O)c1c(OC)cccc1C4=O)CC3OC1CC(N)C(O)C(C)O1 (stereo not given),-16.2% [5 µM] (active)
